# “And” between values parts separate entries of the source, which are not always exact repeats. Equal values may be shown once.
# Legend:
# Format in all cases: functional
# [1] = biological target: Solute carrier family 2, facilitated glucose transporter member 1 (Homo sapiens) (UniProt P11166); test: ST_JUDE_LEISH: Cytotoxicity at 2uM final concentration against transgenic Leishmania Mexicana promastigotes LmGLUT1 that are glucose transport deficient and complemented with the human glucose transporter GLUT1. Activity is measured by DNA content using SYBR green in vitro
# [2] = biological target: Hexose transporter 1 (Plasmodium falciparum) (UniProt O97467); test: ST_JUDE_LEISH: Cytotoxicity at 2uM final concentration against transgenic Leishmania Mexicana promastigotes LmPfHT that are glucose transport deficient and complemented with the Plasmodium falciparum hexose transporter. Activity is measured by DNA content using SYBR green in vitro
# [3] = biological target: Glucose transporter (Leishmania mexicana) (UniProt O61059); test: ST_JUDE_LEISH: Cytotoxicity at 2uM final concentration against transgenic Leishmania Mexicana promastigotes LmGT2 that are glucose transport deficient and complemented with the L. Mexicana glucose transporter 2. Activity is measured by DNA content using SYBR green in vitro
# Chain of Solute carrier family 2, facilitated glucose transporter member 1 (Homo sapiens) (P11166 whole entry): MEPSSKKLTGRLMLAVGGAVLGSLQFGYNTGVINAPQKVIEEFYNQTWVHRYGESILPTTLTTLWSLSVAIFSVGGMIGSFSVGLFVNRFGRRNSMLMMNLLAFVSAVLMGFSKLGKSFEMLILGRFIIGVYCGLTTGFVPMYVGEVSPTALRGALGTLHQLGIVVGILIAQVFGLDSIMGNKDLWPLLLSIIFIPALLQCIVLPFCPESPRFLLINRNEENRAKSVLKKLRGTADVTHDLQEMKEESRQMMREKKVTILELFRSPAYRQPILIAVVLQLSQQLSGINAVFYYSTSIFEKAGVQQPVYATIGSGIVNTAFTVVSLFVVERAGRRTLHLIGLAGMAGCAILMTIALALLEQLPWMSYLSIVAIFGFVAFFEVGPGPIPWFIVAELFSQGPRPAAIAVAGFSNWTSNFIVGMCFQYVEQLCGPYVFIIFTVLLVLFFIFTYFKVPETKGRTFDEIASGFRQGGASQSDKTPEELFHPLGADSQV
Compound,inhibition [1],inhibition [2],inhibition [3]
O=C(NC1CCN(Cc2ccccc2)CC1)c1cc(-c2cccnc2)nc2ccc(Cl)cc12,8.75%,6.45%,8.35%
COC(=O)c1cc(OC2CCOC2=O)cc2c1OC(C)(C)O2 (stereo not given),10.9%,12.7%,8.43%
Nc1ncc(-c2ccc(Br)cc2)c(N)n1,1.2%,-0.78%,-0.3%
FC(F)(F)c1ccc2[nH]c(-c3ccc(-c4ccc(CN5CCN(c6cnccn6)CC5)cc4)cc3)nc2c1,12.9%,10.6%,7.09%
COc1ccc(C=CC(=O)Nc2ccc(N3CCCC3)cc2)cc1,1.15%,-1.95%,-1%
OC1CCCN(Cc2ccc(-c3cccc(-c4nc5ccccc5[nH]4)c3)cc2)C1 (stereo not given),2.79%,1.57%,2.79%
CN(C(=O)Nc1ccc(C(F)(F)F)cc1)C1CCN(CCCCCNC(=O)/C=C/c2ccc(Cl)c(Cl)c2)CC1,4.18%,2.6%,0.47%
CCCCOc1c(CCC)cc(Cc2cnc(N)nc2N)cc1CCC,7.57%,3.82%,-0.35%
O=[N+]([O-])c1ccc(-c2nc3cc(C4=NC5CCCCC5N4)ccc3[nH]2)cc1 (stereo not given),-0.03%,-0.65%,-4.46%
Cc1ccc(NC(=O)c2nc(N3CCN(c4ccncc4)CC3)ccc2Cl)cc1F,13.1%,7.01%,5.57%
CN(C)c1ccc(-c2ccc(C(=O)NC3CCN(Cc4ccccc4)CC3)s2)cc1,1.65%,0.56%,1.83%
CC(C)COc1ccc(Cl)cc1Cc1nc(-c2nc3ccc(CN4CCN(C)CC4)cc3[nH]2)co1,8.24%,7.62%,7.58%
c1ccc(CN2CCC(NCc3ccc(-c4cncc5ccccc45)cc3)CC2)cc1,0.33%,-2.18%,3.84%
O=S(=O)(NCCN1CCCC1)c1ccc(-c2ccc(CNCc3ccsc3)cc2)cc1F,8.07%,1.33%,-0.2%
Cc1nc(N/C(N)=N/C(=O)NC2CCCCC2)nc2ccccc12,7.72%,5.72%,6.66%
CC(C)(C)Oc1ccc(NC(=O)c2ccccc2O)cc1,6.73%,5.36%,4.28%
O=C(/C=C/c1ccc(Cl)c(Cl)c1)NCCCCCN1CCC(c2c[nH]c3ccccc23)C(O)C1 (stereo not given),0.14% and 4.45%,0.8% and 4.3%,2.14% and 3.3%
Cc1csc2nc(C(C)c3ccc(NC(=O)c4cccs4)cc3)oc(=O)c12 (stereo not given),1.03%,-0.57%,-0.38%

Compound,inhibition [1],inhibition [2],inhibition [3]
COc1cc(Cc2cnc(N)nc2N)cc(OCCCCc2ccc([N+](=O)[O-])cc2)c1OC,-1.12%,-1.89%,1.51%
N#Cc1c(-c2ccccc2)cn2c1[nH]c(=O)c1ccccc12,-1.7%,2.37%,1.89%
Clc1ccc(Cn2nc(Br)nc2Br)c(Cl)c1,-0.61%,-1.03%,-4.56%
COc1ccc(CNCCCCCCCNCc2ccc(Cl)c(Cl)c2)cc1Cl,5.86%,4.67%,2.7%
CCn1c(SCc2ccc(F)cc2)nc2sc3c(c2c1=O)CCN(C)C3,-1.93%,1.32%,0.64%
c1ccc2[nH]c(-c3ccc(-c4ccc(CN5CCCCC5)cc4)cc3)nc2c1,18.2%,12.9%,10.6%
c1cc(CN2CCN(CCN3CCOCC3)CC2)cc(-c2ccc(-c3nc4ccccc4[nH]3)cc2)c1,10.9%,6.81%,9.58%
C[C@H](Nc1c(Nc2ccc3[nH]ccc3c2)c(=O)c1=O)C1CCCCC1,-1.55%,0.15%,-0.44%
COc1cccc(OC)c1C(=O)N1CCC2(CC1)C(=O)N(CC(=O)NC1CCCCC1)CN2c1ccccc1,0.35%,4.45%,3.89%
Cc1ccc(C(=O)N2CCc3cc4nccc(N5CCN6CCC[C@H]6C5)c4cc32)cc1,1.81%,0.6%,1.55%
Cc1cccc2nc(-c3cccc(-c4cccc(NC(=O)CNC(=O)c5ccc(O)cc5)c4)c3)[nH]c12,0.25%,-0.56%,-0.5%
O=C(/C=C/c1ccccc1Cl)Nc1ccc(Br)c(OCCN2CCCCC2)c1,2.43%,2.16%,-0.1%
CCc1c[nH]c2c(N3CCCC3=O)cc(C(=O)N[C@@H](Cc3ccccc3)[C@H](O)CNC3CCCCC3)cc12,7.8%,6.05%,9.77%
CCN1CCN(CCCNc2c3ccc(Cl)cc3nc3ccc(O)cc23)CC1,0.03%,0.02%,0.06%
Cc1ccc(S(=O)(=O)N2CCN(C(=O)c3cc(-c4ccccc4)n[nH]3)CC2)cc1,4.96%,2.9%,2.37%
Cc1cc(NCCC(=O)Nc2ccccc2)nc(NCc2ccccc2C)n1,11%,10.5%,7.37%
Cc1nc2nc(N)nc(N)c2c(C)c1Cc1cccc(F)c1,2.65%,1.14%,0.65%

# Source: ChEMBL document CHEMBL3433997, “St. Jude Leishmania screening dataset” (2016)
